Test results from PubChem BioAssay (NCI).
This is part of a sample that, as a whole, favours compounds with a hit. Of some 83,000 tested, about 20% had one in any assay.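 Each cell line was grown in a 96-well plate and treated with one concentration of compound for 48 hours. Values below 10 were considered active.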 Activity calls are given as the source filed them.

What follows are molecules tested on HL-60(TB) leukemia (assay: NCI-60 one-dose screen, 48 h (100 = growth as untreated, 0 = no growth, -100 = all killed)). Conditions: 10 µM unless noted.

SMILES | growth
Nc1nc(NC2CC2)cc(-c2cccc(Cl)c2Cl)n1 | 32.6% (inactive)
Cn1cc(-c2ccc3cc(-c4ccc(CC(=O)Nc5cc(C(C)(C)C)on5)cc4)cnc3c2)cn1 | -14.3% (active)
Cc1cccc(Cc2cnc(NC(=O)CCc3ccc(C)o3)s2)c1 | -41.5% (active)
COc1ccccc1/C=C/C1=C(C)CCC(c2ccccc2OC)C1C (stereo not given) | -41.1% (active)
Cc1ccc(NC(=O)c2ccc(CN3CCN(C)CC3)cc2)cc1Nc1nc(-c2cccnc2)cs1 | 57.9% (inactive)
COC1=CC(c2ccc[nH]2)=N/C1=C\c1[nH]c(C)c(C(=O)Oc2ccccc2)c1C | 11.4% (inactive)
CN(C)CCN(Cc1ccccc1)c1ccc2ccccc2n1 | 89.7% (inactive)
c1ccc(-c2nnc(-c3ccccn3)s2)nc1 | 95.8% (inactive)
COc1ccc(-n2c(=O)n(-c3ccc(-c4nc5ccc(F)cc5s4)cc3)c(=O)c3cccnc32)cc1 | 102% (inactive)
CCCCCSc1ccc2nc(NC(=O)OCC)sc2c1 | 4.55% (active)
O=C(/C(=C\c1c(-c2ccccc2)[nH]c2ccccc12)S(=O)(=O)c1ccccc1)c1ccccc1 | -18.2% (active)
C[C@H](C(=O)Nc1ccc(S(N)(=O)=O)cc1)S(=O)(=O)c1ccccc1 | 101% (inactive)
Clc1ncccc1Nc1ccc2nnc(-c3ccncc3)n2n1 | 89.5% (inactive)
O=C(N/N=C/c1ccc(O)cc1O)c1cccc(Nc2ccnc(C(F)(F)F)c2)c1 | 8.21% (active)
c1ccc(-n2nnnc2-c2cccc3ccccc23)cc1 | -21.8% (active)
